Shown are actives, neighbours in structure and some others; about 7.5% of the full set was active somewhere.
VACV Venus inh: qHTS for Stage-Specific Inhibitors of Vaccinia Orthopoxvirus: Venus Reporter Primary qHTS; actives 0.46% (n = 330,000); Potency, µM (doses to about 36.5 µM), actives largely listed as inhibitors; Vaccinia virus Venus reporter expression, fluorescence; calls by dose curve; tested in A549 cells; also: nearly all actives have a fitted effect of over 30% in size
Giardia FBPA inh: qHTS Assay for Inhibitors of Fructose-1,6-bisphosphate Aldolase from Giardia Lamblia; Potency, µM (series often up to 59.6 µM), hits mostly inhibitors; purified Giardia FBPA; A8B2U2; actives 0.71% (n = 290,000); AID 2451, 2010; also: nearly all actives have a fitted effect of over 55% in size
Target sequence (A8B2U2 whole entry, looked up): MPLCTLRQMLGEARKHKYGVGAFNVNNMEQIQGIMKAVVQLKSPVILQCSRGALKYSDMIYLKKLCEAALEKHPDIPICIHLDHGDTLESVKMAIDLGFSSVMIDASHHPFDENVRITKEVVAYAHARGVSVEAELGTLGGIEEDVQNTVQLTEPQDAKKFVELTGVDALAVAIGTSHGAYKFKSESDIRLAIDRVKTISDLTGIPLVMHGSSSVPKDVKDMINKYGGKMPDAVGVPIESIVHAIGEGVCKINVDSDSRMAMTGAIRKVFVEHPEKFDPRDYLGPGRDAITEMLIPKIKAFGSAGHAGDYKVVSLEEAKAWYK
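40 nM FBPA preincubated 10 min at RT with compound (up to 57.5 uM final), then substrate plus GAPDH/TPI/NAD/arsenate coupling and diaphorase/resazurin added. Fluorescence read after 20 min at RT, 525/598 nm.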
HCMV inh: qHTS Assay for inhibitors of the human cytomegalovirus (HCMV) | activity change, negative = inhibition, % at 57.5 µM | actives 4.5% (n = 410,000) | HFF cells, HCMV-luciferase reporter, 72 h; hits give low values; in the data active = activity change below about -60%; inconclusive = no clear call, values can overlap the other calls; inactive = above about -39%
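Cell-based, HFFs, 1000 cells/well, 16 h 37C; cpds in DMSO + HCMV-luc, MOI 1 PFU/cell; 72 h 37C; OneGlo luminescence after 5 min RT; norm. to buffer vs Salinomycin 10uM.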
HCV inhibitor: qHTS Assay for Inhibitors of Hepatitis C Virus (HCV); actives 3.4% (n = 340,000); Potency, µM (titrated, usually from 41.8 µM), usual class: inhibitors; Huh7.5.1 HCVcc-Cre infection, luciferase reporter, 44 h; AID 651820, 2012
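Antiviral activity was scored by luciferase reporter output from cells infected with HCVcc-Cre (~0.5 moi) in presence of compound, 44 h infection period, cells seeded 1,000/well 4 h prior.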
Vaccinia mCherry: qHTS for Stage-Specific Inhibitors of Vaccinia Orthopoxvirus: mCherry Reporter Primary qHTS | Vaccinia virus mCherry reporter infection, fluorescence | Potency, µM (top dose mostly 36.5 µM), most hits filed as inhibitors | actives 0.63% (n = 310,000); calls by dose curve; tested in A549 cells; also: nearly all actives have a fitted effect of over 35% in size
FMDV inh: High Throughput Screening for Foot and Mouth Disease Virus Antivirals; Potency, µM (top dose mostly 57.9 µM), most hits filed as inhibitors; actives 1.2% (n = 410,000); FMDV antiviral cell-based qHTS; calls by dose curve; tested in HEK293T cells; also: read-out not given here; nearly all actives have a fitted effect of over 45% in size
Each line names hits and unclear results; the compound was inactive in the other large screens. Unless noted, calls follow the shape of the dose curve; as a rule, active = well fitted curve in the direction sought with a large enough effect; inconclusive = small, poorly fitted or top-dose-only effect, or another doubt; inactive = no such curve, though single readings can be large; an effect the other way counts as inactive or inconclusive.

Cc1nn(CC(=O)NC(=O)NC2CCCCC2C)c(=O)c(C#N)c1C (centres undefined)	none (no result: Giardia FBPA inh)
COC(=O)[C@]1(C)CCC[C@@]2(C)C3CC[C@@]4(C)C[C@]3(CCC21)CC(=O)N4Cc1ccc(OC)cc1 (some centres undefined)	HCV inhibitor 13µM, Vaccinia mCherry inconclusive, FMDV inh inconclusive (no result: Giardia FBPA inh)
C[C@@H]1CN([C@H](C)CO)C(=O)c2c(c3ccccc3n2C)-c2ccccc2CO[C@H]1CN(C)C(=O)CCC(F)(F)F	FMDV inh inconclusive (no result: Giardia FBPA inh, HCV inhibitor)
CC(=O)c1ccc(NC(=O)/C=C/c2ccc(C)o2)cc1	none (no result: Giardia FBPA inh, HCV inhibitor)
CCCCCC(=O)Nc1cccc(C2=NOC3(C2)C[C@@H](C(N)=O)N(C(=O)CC(c2ccccc2)c2ccccc2)C3)c1 (some centres undefined)	VACV Venus inh 12.6µM, HCV inhibitor inconclusive, FMDV inh inconclusive
Cc1cc(/C=N/NC(=O)c2c(Br)cnn2C)c(C)n1-c1cccc(Br)c1	HCMV inh -65, FMDV inh inconclusive
CN(Cc1ccc(C#CCCO)cc1)CC1CCCN(CCc2ccc(Cl)cc2)C1 (centres undefined)	none (no result: VACV Venus inh, Vaccinia mCherry)
O=C(CCSCc1ccc(Cl)cc1)NC1CCCC1	HCMV inh -102
CC[N+]1(C)[C@@H]2CC[C@H]1CC(OC(=O)[C@H]1CCC(C(=O)OC3C[C@H]4CC[C@@H](C3)[N+]4(C)CC)(c3ccccc3)c3ccccc31)C2 (some centres undefined)	HCMV inh -69 (no result: Giardia FBPA inh)
COc1ccc(CN(C)CC2CCCN(CCc3ccc(F)cc3)C2)c(OC)c1OC (centres undefined)	HCV inhibitor inconclusive (no result: VACV Venus inh, Vaccinia mCherry)
COc1ccc(C(=O)O/N=C(\N)c2ccncc2)cc1OC	none
CCCNc1ncnc2onc(C)c12	HCV inhibitor inconclusive
CC(=O)NC(c1ccco1)c1ccc2cccnc2c1O (centres undefined)	VACV Venus inh inconclusive, Giardia FBPA inh inconclusive, HCV inhibitor 7.9µM (no result: HCMV inh, Vaccinia mCherry)
CC(C)Cc1ccc(C(C)C(=O)Nc2cccnc2)cc1 (centres undefined)	HCMV inh -78, HCV inhibitor 3.2µM
COc1ccc2c3c(n(C)c2c1)[C@@H](CO)N(Cc1cc(F)ccc1F)CC31CN(C(C)=O)C1	none (no result: VACV Venus inh, Giardia FBPA inh, HCV inhibitor, Vaccinia mCherry, FMDV inh)
CCCCCn1c(=S)[nH]c2cc(C(=O)N3CCCC3)ccc2c1=O	none
C/C(=N\N1CCN(C2c3ccccc3-c3ccccc32)CC1)c1cccnc1	FMDV inh inconclusive (no result: Giardia FBPA inh, Vaccinia mCherry)
CCOc1cc(NS(=O)(=O)c2ccccc2)c(OCC)cc1NC(=O)c1ccco1	Giardia FBPA inh inconclusive, HCMV inh -100.6 (no result: VACV Venus inh, Vaccinia mCherry)
Cc1ccc(-c2noc(C3CCN(S(=O)(=O)c4ccc5c(c4)OCCO5)CC3)n2)o1	VACV Venus inh inconclusive, HCMV inh -96, HCV inhibitor 13µM, Vaccinia mCherry inconclusive, FMDV inh inconclusive
CN=C(NC1CCCCC1)c1ccc(Cl)cc1	HCMV inh -60
COc1ccccc1OCC(=O)Nc1c(C(=O)c2ccc(F)cc2)oc2ccccc12	VACV Venus inh inconclusive, Vaccinia mCherry inconclusive (no result: Giardia FBPA inh, HCV inhibitor)
COc1ccc(Nc2nn3c(=O)c4cc5c(cc4nc3s2)OCO5)c(OC)c1	none (no result: Giardia FBPA inh, HCV inhibitor)
CC(C)N(Cc1nccn1C)C(=O)c1ccc2oc(Cc3ccccc3)nc2c1	none
Brc1ccc(-c2cn3ccccc3n2)s1	HCV inhibitor 8.9µM
Cc1cc(C)c(S(=O)(=O)N2CCN(C(=O)c3cc4ccccc4oc3=O)CC2)c(C)c1	HCMV inh -102, HCV inhibitor inconclusive (no result: VACV Venus inh, Giardia FBPA inh, Vaccinia mCherry)
COc1ccc(-c2csc(NC(=O)C3CC(=O)N(Cc4ccccc4)C3)n2)cc1OC (centres undefined)	VACV Venus inh inconclusive, HCV inhibitor inconclusive, FMDV inh 31.6µM (no result: Giardia FBPA inh)

High-throughput results (PubChem)
